Assay outcomes: PubChem BioAssay, National Center for Advancing Translational Sciences (NCATS)
Shiga inhibitor – blocks Shiga toxin action in Vero cells; Vero cells, Shiga toxin protein synthesis inhibition reporter; 9.2% of 290,000 active; AID 2315; inhibition, % at 38.7 µM; in the data active = inhibition mostly above about 28%, no sharp cut-off; inactive = mostly below about 43%
AMA1 RON2 block – disrupts binding of P. falciparum AMA1 to RON2. Potency, µM (series often up to 58.2 µM), most hits filed as inhibitors. AlphaScreen AMA1-biotinylated RON2 peptide binding. AID 720542. 0.2% of 360,000 active; note: nearly all actives have a fitted effect of over 45% in size
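AMA1 (3D7) with his tag at 25 nM final met compounds first, then biotinylated RON2 peptide at 25 nM; detection used donor plus acceptor beads, 10 µg/mL apiece, read by AlphaScreen after 30 min at room temperature.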
CHX counter – counter-screen for Shiga toxin inhibitors: cycloheximide protein synthesis inhibition | cell reporter, cycloheximide protein synthesis inhibition counterscreen | max response, % | 12% of 300,000 active; in the data active = max response mostly above about 13%, no sharp cut-off; inactive = mostly below about 14%; note: read at 38.3 µM for the half of the compounds with a filed dose
Pf growth 48h – P. falciparum growth inhibition at 48 hours (one generation); P. falciparum luciferase growth in erythrocytes, 48 h; Potency, µM (highest dose often 28.7 µM), actives largely listed as inhibitors; 5.9% of 310,000 active
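Luciferase-expressing parasites in RBCs, 2% Hct / 0.1% parasitemia final; RPMI 1640 + 0.5% Albumax; 37 C, 5% CO2, one generation; luminescence read-out, lower signal = inhibition.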
SARS PLP yeast – blocks SARS-CoV papain-like protease in a yeast assay | S. cerevisiae expressing SARS-CoV PLpro, growth rescue | Potency, µM (highest dose often 32.9 µM), hits mostly activators | 0.19% of 330,000 active | AID 485353; calls by dose curve; note: nearly all actives have a fitted effect of over 55% in size
Pf growth 96h – P. falciparum growth inhibition at 96 hours | P. falciparum luciferase reporter growth, 96 h | 6.9% of 320,000 active | Potency, µM (highest dose often 28.7 µM), actives largely listed as inhibitors
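Infected RBCs, 2% Hct / 0.05% parasitemia final; luciferase-reporter P. falciparum; cpd 96 h, 37 C, 5% CO2; luciferase detection reagent; luminescence.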
Hits are given with their value; i = inactive; ? = inconclusive; nt = no result shown; + = active, no number; [ ] = dose if it differs, or a comment. In the library only some 19% were active in any assay of this set; here they are far more common. Unless noted, calls come from the whole dose curve; as a rule, active = well fitted curve in the direction sought with a large enough effect; inconclusive = small, poorly fitted or top-dose-only effect, or another doubt; inactive = no such curve, though single readings can be large; an effect the other way counts as inactive or inconclusive.

SMILES	Shiga inhibitor	AMA1 RON2 block	CHX counter	Pf growth 48h	SARS PLP yeast	Pf growth 96h
O=[N+]([O-])c1ccc2c(c1Nc1ccccc1)=NC1(CCCCC1)N=2	i	?	i	i	i	?
CN=c1scc(-c2ccc(OC)cc2)n1/N=C(\C)c1cccnc1	57	?	32	i	i	?
COc1ccc(/C(C)=N/Nc2ncc(Cl)cc2Cl)c(O)c1	i	i	i	?	?	?
O=C(CSc1ccc(-c2cccnc2)nn1)Nc1ccccc1C(F)(F)F	i	i	i	i	i	10.4µM
CN(C(=O)COC(=O)c1ccccc1SCC(=O)N1CCCC1)C1CCS(=O)(=O)C1 (centres undefined)	i	i	i	i	i	i
COC(=O)c1sc(N2C(=O)C(=O)/C(=C(/O)c3ccc(C)cc3)C2c2ccco2)nc1C (centres undefined)	i	i	i	i	i	i
Cc1cc([N+](=O)[O-])ccc1NC(=O)CN1C2CCC1CC(NC(=O)NC13CC4CC(CC(C4)C1)C3)C2 (centres undefined)	i	i	i	10.4µM	i	i
CCc1nnc(NC(=O)CSc2nnc(-c3ccc(S(=O)(=O)N4CCCC4)cc3)n2CC)s1	i	i	23.6	?	i	?
CC(C)c1ccc(OCC(=O)N2CCCCCC2)c(Br)c1	80	i	25	i	i	i
Cc1ccsc1/C=C/C(=O)O	i	i	i	i	i	i
COc1cc(CNCc2ccc(SC)cc2)cc(OC)c1	i	i	i	i	i	i
COc1ccc(C)cc1NC(=O)c1cccc(C(=O)Nc2cc(C)ccc2OC)n1	i	i	i	i	i	i
CCOC(=O)c1cc(-c2ccc(C)o2)nn1CCC#N	i	i	i	?	i	12µM
CC(=O)Nc1ccc(-c2csc(Nc3cc(C)ccn3)n2)cc1	77.9	i	48.6	i	i	i
CC(=O)c1cccc(NC(=O)C2Cc3c(-c4ccc5c(c4)OCO5)ccnc3O2)c1 (centres undefined)	nt	i	nt	nt	nt	nt
C=CCOc1ccc(C2C(C(=O)c3ccco3)=C(O)C(=O)N2Cc2cccnc2)cc1 (centres undefined)	+	i	i	i	i	nt
COc1ccc(N(CC(=O)NCc2ccccc2OC)S(=O)(=O)c2ccccc2)cc1	i	i	i	i	i	?
Cc1ccc(O)c(C2=Nc3ccccc3N=C(c3cccc([N+](=O)[O-])c3)C2)c1	67	i	38	?	i	i
Cc1cc(=O)[nH]c(SCCOc2ccc3c(c2)CCC3)n1	i	i	i	i	nt	nt
COc1cccc(NCc2ccc([N+](=O)[O-])s2)c1	i	i	i	i	i	0.33µM
CCCCn1c(NC(C)CC)nc2c1c(=O)[nH]c(=O)n2C (centres undefined)	i	i	i	?	i	4.7µM
CC(C)(C)C(=O)OC/C(N)=N/OC(=O)c1ccc(Cl)c(Cl)c1	i	i	20	?	i	?
COc1ccc(-c2nn(C)c3sc(C(=O)NCc4ccco4)cc23)cc1OC	i	i	i	i	i	i
Cc1nc2sc(C(c3ccco3)N3CCN(C(c4ccccc4)c4ccccc4)CC3)c(O)n2n1 (centres undefined)	i	i	i	1.7µM	i	?
C[C@@H]1CN([C@@H](C)CO)C(=O)CCCn2nncc2CO[C@H]1CN(C)S(=O)(=O)c1ccc(-n2cccn2)cc1	nt	i	nt	nt	nt	nt
SMILES	Shiga inhibitor	AMA1 RON2 block	CHX counter	Pf growth 48h	SARS PLP yeast	Pf growth 96h
C[n+]1ccccc1/C=C/c1c(F)cccc1F	i	i	i	13µM	i	?
COc1ccc(/C=N/N2C(=O)C3C4C=CC(CC4)C3C2=O)c(OC)c1 (centres undefined)	55	i	45	i	i	i
COc1cc2c(cc1NC(=O)CN(C)Cc1nc3ccccc3c(=O)[nH]1)oc1ccccc12	i	i	i	5.2µM	i	?
O=c1[nH]c(C2CCN(S(=O)(=O)c3ccccc3)CC2)nc2c1nnn2Cc1cccc(Cl)c1	i	i	i	?	i	i
CC(=O)N(CCc1ccccc1)c1ccc2c(c1)C1CC2CCN1C(=O)OCc1ccccc1 (centres undefined)	nt	i	nt	nt	nt	nt
CO/N=C(/C(=O)N[C@@H]1C(=O)N2C(C(=O)O)=C(COC(N)=O)CS[C@H]12)c1ccco1	nt	nt	nt	15.1µM	nt	16.9µM
CC1CCN(CCCNC(=O)c2n[nH]c(=O)c3ccccc23)CC1	i	i	i	i	i	11.7µM
O=C(O)CCC(=O)/C=C/c1ccccc1	i	i	i	i	i	?
O=C(Nc1ccccc1N1CCCCC1)c1cc(S(=O)(=O)N2CCOCC2)ccc1F	nt	i	nt	10µM	i	i
O=C(Cn1ccc(C(F)(F)F)n1)N/N=C/c1cccs1	i	i	i	i	i	i
COc1cc(C2=NOC(C(=O)Nc3ccc(C(C)=O)cc3)C2)cc(OC)c1OC (centres undefined)	81	i	29	i	i	?
COC(=O)C(Cc1c[nH]c2ccccc12)NC(C)=O (centres undefined)	i	i	i	i	i	4.1µM
Cc1cccc(NC(=O)N(C)Cc2cccs2)c1	i	i	i	nt	i	i
CC1CC(C)CN(CC(=O)c2ccc(OC(F)F)cc2)C1 (centres undefined)	26	i	34	i	i	i
Cc1ccc(NC(=O)c2cc(NC(=O)c3ccco3)ccc2N2CCOCC2)cc1Cl	i	i	i	nt	i	i
COc1ccc(C(=O)NCc2ccccn2)cc1	i	i	i	i	i	i
CN1CCN(Cc2cn[nH]c2-c2ccc(F)cc2F)[C@@H](c2ccccc2)C1	i	i	i	i	i	2.62µM
Cc1ccc(NC(=O)Nc2ccon2)cc1	66.3	i	40.1	i	i	i
O=C(c1ccc(F)cc1)C(CCCCCC(CN1CCOCC1)C(=O)c1ccc(F)cc1)CN1CCOCC1 (centres undefined)	i	i	i	?	i	9.28µM
Cc1ccc(S(=O)(=O)N2CCOCC2)cc1NC(=O)COC(=O)c1ccc(OCc2c(C)noc2C)cc1	i	i	i	13µM	?	?
Cc1ccc(S(=O)(=O)Nc2cc(=O)[nH]c(SCC(=O)Nc3ccccc3Cl)n2)cc1	i	i	i	i	i	i[5.75 µM]
O=C(Nc1cc(S(=O)(=O)N2CCCCC2)ccc1N1CCOCC1)c1ccc(C(F)(F)F)cc1	nt	i	nt	9.3µM	i	13µM
Cc1c(C(=O)N2CCc3ccccc3C2)oc2ccccc12	74	i	39	i	i	i
CCOC(=O)c1c(CN2CCOCC2)n(-c2ccccc2)c2cc(Br)c(O)cc12	i	i	i	1.7µM	i	1.9µM
